Assay outcomes deposited in PubChem by National Center for Advancing Translational Sciences (NCATS).
Hits are enriched below; roughly 3.8% of the tested compounds scored in any of these assays.
Nrf2 block – Nrf2 qHTS screen for inhibitors | AID 504444, 2011 | A549 ARE-Fluc reporter, luciferase luminescence, 18-24 h | actives 2.1% (n = 360,000) | Potency, µM (highest dose often 46 µM), without a hit: at the top dose activity change, negative = inhibition, most hits filed as inhibitors; further: on the % scale 0 is the no-effect control and ±100 the full control effect; nearly all actives have a fitted effect of over 60% in size
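A549 ARE_Fluc cells, 5000/well, 5% FBS OPTI-MEM; compounds in dose-response, 18-24 h at 37 °C/5% CO2; CellTiter-Fluor viability read (Ex 405/Em 525), then BugLite luciferase luminescence = Nrf2 activity.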
TGFb SMAD3 inh – qHTS for Inhibitors of TGF-b | HepG2 CAGA-GFP TGF-b/SMAD3 reporter, GFP fluorescence, 18 h; TGF-beta stimulated, 500 pg/mL final | Potency, µM (top dose mostly 46.1 µM), without a hit: at the highest dose activity, negative = inhibition, hits mostly inhibitors | actives 1.2% (n = 410,000) | AID 588855, 2011; further: on the % scale 0 is the no-effect control and ±100 the full control effect; nearly all actives have a fitted effect of over 65% in size
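HEPG2 CAGA-GFP reporter cells (1000/well, DMEM with 1% FBS) received compounds, then recombinant TGF-beta at 500 pg/mL final for 18 hours at 37 degrees C. Per-cell GFP summed per well was normalised to unstimulated and stimulated DMSO controls before curve fitting.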
A549 tox – Nrf2 qHTS screen for inhibitors: counterscreen for cytotoxicity | actives 0.16% (n = 390,000) | AID 504648, 2011 | Potency, µM (doses to about 46 µM), for inactives: at the highest dose activity change, negative = cytotoxicity, usual class: inhibitors | A549 ARE-Fluc cells, CellTiter-Fluor viability, 18-24 h; further: on the % scale 0 is the no-effect control and ±100 the full control effect
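Cytotoxicity counterscreen: CellTiter-Fluor fluorescence was measured in A549 ARE_Fluc cells after 18-24 h of compound exposure in a concentration series. The subsequent BugLite luminescent read reports ARE-luciferase activity.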
ATXN viability – Viability Counterscreen for Primary qHTS for Inhibitors of ATXN expression; S2 cells (HEK-293 line with an ATXN2-luciferase reporter) viability, CellTiter-Fluor protease fluorescence, 24 h; Potency, µM (series often up to 56.7 µM), usual class: cytotoxic; actives 0.49% (n = 400,000); further: nearly all actives have a fitted effect of over 40% in size
ATXN2 expr inh – Primary qHTS for Inhibitors of ATXN expression. Potency, µM (series often up to 57 µM), for inactives: at the top dose activity change, negative = inhibition, most hits filed as inhibitors. AID 1745845, 2022. HEK-293 ATXN2-luciferase reporter, luminescence, 24 h. actives 0.72% (n = 360,000); further: on the % scale 0 is the no-effect control and ±100 the full control effect; nearly all actives have a fitted effect of over 55% in size
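ATXN2-luciferase reporter cells (luciferase flanked by upstream and downstream ATXN2 gene portions) were treated 24 h at 37 °C with compounds at up to 57 uM. SteadyGlo luminescence gave expression; GF-AFC fluorescence gave viability.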
HepG2 tox – qHTS for Inhibitors of TGF-b: Cytotox Counterscreen | actives 0.76% (n = 410,000) | AID 588856, 2011 | Potency, µM (highest dose often 46.1 µM), for inactives: top-dose activity change, negative = cytotoxicity, most hits filed as cytotoxic | HepG2 CAGA-GFP viability, ATP luminescence, 18 h
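CellTiter-Glo luminescence gave cytotoxicity after 18 hours at 37 degrees C. The cells were HepG2 CAGA-GFP in 1% FBS DMEM, stimulated with 500 pg/mL TGF-beta after compound addition. %Activity was normalised to no-cell wells (complete cell-killing) and DMSO (no toxicity), and curves were fitted and classified.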
* = called active by the depositor; i = inactive; ? = inconclusive; . = no result given; ! = not confirmed by another sample; [ ] = remark or other dose. The call rests on the fitted dose curve; in most records, active means well fitted curve in the direction sought with a large enough effect; inconclusive means small, poorly fitted or top-dose-only effect, or another doubt; inactive means no such curve, though single readings can be large; an effect the other way counts as inactive or inconclusive. Potency means the concentration at half of the fitted maximal effect.

SMILES	Nrf2 block	TGFb SMAD3 inh	A549 tox	ATXN viability	ATXN2 expr inh	HepG2 tox
CCC(C)NC(=O)c1cc2c(=O)n(CC)c3ccccc3c2s1 (stereo unspecified)	?	10.0%	-6.7%	i	8.2%	-27.7%
COC(=O)C(CC(=O)c1ccc(Br)cc1)n1ccnc1 (stereo unspecified)	.	4.47µM*	.	.	.	7.94µM*
COc1ccc(NS(=O)(=O)c2ccc(NC(=O)c3ccc(CN4CCOCC4)cc3)cc2)cc1	?	-1.9%	-2.0%	i	?	3.0%
O=C(Nc1ccc(Oc2ccccc2)cc1)c1ccc2nc([C@@H]3O[C@H](CO)[C@H](O)[C@H](O)[C@H]3O)[nH]c2c1	.	-2.2%	.	i	2.0%	15.5%
Cc1cccc(C)c1NC(=S)NC(=O)c1cccc(Cl)c1	.	3.0%	.	i	16.9%	-2.6%
COc1cccc(CNc2ncnc3cc(Cl)ccc23)c1	?	-8.8%	7.1%	i	.	-1.1%
CCNS(=O)(=O)c1ccc(CCC(=O)NC2CCCC2)cc1	8.2%	-7.3%	-1.2%	i	11.5%	0.1µM*
CC(=O)Nc1cc[n+](CC(=O)c2ccc(Cl)cc2)cc1	23.1µM*	-1.4%	-2.0%	i	2.3%	-16.7%
CS(=O)(=O)N1CCc2cc(-c3csc(NC(=O)Cc4cccs4)n3)ccc21	18.4µM*	?	-18.8%	?	17.8µM*	-35.3%
Cc1ccc(OCC(=O)Nc2ccc(N3CCN(C(=O)c4ccco4)CC3)cc2)cc1C	?	-20.9%	-6.2%	i	-9.4%	-7.0%
CC(=O)N1CCc2c(sc3c2c(=O)n(CCc2ccccc2)c(=O)n3Cc2ccc(F)cc2)C1	?	11.2µM*	-28.8%	?	?	-62.6%
CCC(C)c1ccc(S(=O)(=O)N2CCN(C(=O)c3ccc(Cl)c(S(=O)(=O)N4CCOCC4)c3)CC2)cc1 (stereo unspecified)	10.3µM*	?	-10.4%	i	.	-18.1%
CN(C)c1ncnc2c1ncn2[C@H]1CN(Cc2cccs2)C[C@@H](CO)O1	.	29.8%	.	i	4.9%	2.5%
Cc1ccccc1N=Nc1ccc(O)c2ncccc12	-21.1%	-13.9%	-17.3%	i	?	-3.0%
COc1ccccc1NS(=O)(=O)c1cc(NC(C)=O)ccc1N1CCCCC1	?	-7.3%	-0.9%	i	-18.4%	1.6%
C=CCN(c1ccccc1)S(=O)(=O)c1ccc2c(c1)NC(=O)C(C)C(=O)N2 (stereo unspecified)	-11.0%	2.3%	-7.1%	i	-23.3%	0.7%
Cc1ccc(Cl)cc1N1CCN(C(=O)COc2ccc(S(=O)(=O)NC(C)C)cc2)CC1	20.6µM*	?	-9.6%	?	?	-27.4%
Cc1ccc(Cl)cc1N1CCN(S(=O)(=O)c2ccc3[nH]c4c(c3c2)CCCC4)CC1	8.4%	10µM*	8.5%	i	-5.6%	-3.7%
O=S(=O)(c1ccc(Cl)cc1)N1CCN(Cc2c[nH]c3ccccc23)CC1	-15.8%	-8.8%	-2.8%	.	.	2.0%
Cc1ccc(Cl)cc1N1CCN(S(=O)(=O)c2c(C)noc2C)CC1	-9.4%	-15.1%	9.4%	i	-21.5%	-24.6%
Cc1ccccc1NC(=O)N1CCCC(c2nc(-c3ccc(C(C)C)cc3)no2)C1 (stereo unspecified)	5.8µM*	-28.9%	?	?	-24.1%	-15.8%
CN1CCN(Cn2cc(/C=C/C(=O)c3ccccc3)c3ccccc32)CC1	?	12.6µM*	1.2%	?	151.4%	-58.9%
Cc1ccc2nc(-c3ccc(O)cc3)oc2c1	6.51µM*	1.4%	0.6%	i	-11.0%	-11.4%
O=[N+]([O-])c1cc(S(=O)(=O)Nc2ccccc2)ccc1N1CCN(c2ccc(O)cc2)CC1	-6.2%	?	-2.4%	?	-20.0%	-18.1%
CN(C)CCCn1c(=S)[nH]c2ccccc2c1=O	-5.0%	4.4%	-1.1%	i	-11.0%	-12.7%
SMILES	Nrf2 block	TGFb SMAD3 inh	A549 tox	ATXN viability	ATXN2 expr inh	HepG2 tox
Cc1cccc(NC(=O)C2CCN(S(=O)(=O)c3ccc4c(c3)OCCCO4)CC2)n1	14.6µM*	?	-14.0%	i	-22.6%	2.6%
CC(C)(C)OC(=O)N1CCC(c2c(C(=O)NCc3cccs3)cnn2-c2cccc(F)c2)CC1	-24.3%	-11.9%	-4.5%	.	.	-13.7%
Cc1ccc(-c2nc3nc(C)cc(N4CCN(c5cccc(C)c5)C(C)C4)n3n2)cc1 (stereo unspecified)	3.9%	-17.4%	0.3%	i	4.7%	-36.3%
CCOc1ccc(N2CC(c3nc4ccccc4n3CCCOc3ccccc3OC)CC2=O)cc1 (stereo unspecified)	?	-29.5%	?	17.8µM*	?	-12.9%
O=[N+]([O-])c1ccc(O)c(/C=N/Nc2ncnc3c2cnn3-c2ccccc2)c1	1.0%	?	-7.2%	?	2.82µM*	-78.4%
O=C(Cn1cc(CN(Cc2ccccc2)Cc2ccccc2)nn1)Nc1cc(C(F)(F)F)ccc1Cl	18.3%	.	-5.9%	.	.	.
O=[N+]([O-])c1ccc(N2CCN(C(=S)Nc3ccc(F)cc3F)CC2)cc1	23.1µM*	-1.8%	?	i	-16.8%	0.0%
O=C(Cc1cccs1)Nc1ccc(Cl)c(S(=O)(=O)N2CCOCC2)c1	16.4µM*	-22.9%	-6.9%	i	0.0%	-17.4%
CC1CCC2(CC1)NC(=O)N(Cc1cccc(C(F)(F)F)c1)C2=O (stereo unspecified)	18.4µM*	4.2%	-0.8%	i	-29.2%	2.2%
CN(C)c1ccc(/C=C/c2ccc3ccccc3n2)cc1	?	28.8%	?	.	.	5.62µM*!
O=C(Nc1ccc2oc(-c3ccccc3)nc2c1)c1ccc2c(c1)OCCO2	9.2µM*	-12.7%	?	?	-19.1%	-34.8%
O=C(CN1C(=O)NC2(CCCC2)C1=O)NCc1ccc(Cl)cc1	-9.1%	8.8%	0.4%	i	12.3%	1.1%
COc1ccc(Nc2cc(C)nc3ncnn23)c(OC)c1	-11.1%	4.3%	1.5%	i	16.1%	1.1%
Cc1c(C(=O)Oc2cccc3cccnc23)oc2ccccc12	14.0%	?	3.6%	i	-12.0%	11.2µM*
CCCc1cc(=O)oc2cc(C)cc(OCC(=O)N3CCC(C(=O)O)CC3)c12	3.6%	-0.9%	-1.4%	i	5.1%	0.4%
CCOC(=O)c1cc(C)n(Cc2cccc(OC)c2OC)c1C	23.1µM*	0.1%	-22.7%	i	-25.7%	-32.3%
